Screening results as filed in PubChem.
Rows were chosen to be rich in hits. Some 4% of all compounds tested hit in one or more screens of this group.
Rv3671c protease: inhibitors of M. tuberculosis serine protease Rv3671c; inhibition, % at 5.96 µM; P9WHR9; hit rate 0.048% among 320,000; AID 2606; in the data active means inhibition above about 38%;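 further: extracellular domain of Rv3671c used as enzyme; 0% = enzyme with DMSO and 100% = no enzyme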
RecA splice inh: inhibitors of M. tuberculosis RecA intein splicing; P9WHJ3; cell-free RecA intein splicing, fluorescence; inhibition, % (test concentration not listed); hit rate 0.75% among 290,000; AID 2221; in the data active means inhibition above about 30%; inconclusive means no clear call, values can overlap the other calls;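 further: 0% = vehicle wells and 100% = reference inhibitor control wells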
Mtb UGM inh: blocks M. tuberculosis UGM enzyme. purified UGM, fluorescence polarization probe displacement. inhibition, % at 10 µM. hit rate 0.06% among 320,000. AID 504406; in the data active means inhibition above about 10%, passing the limit was not always enough; inconclusive means no clear call, values can overlap the other calls
Target sequence (P9WIQ1 whole entry, looked up): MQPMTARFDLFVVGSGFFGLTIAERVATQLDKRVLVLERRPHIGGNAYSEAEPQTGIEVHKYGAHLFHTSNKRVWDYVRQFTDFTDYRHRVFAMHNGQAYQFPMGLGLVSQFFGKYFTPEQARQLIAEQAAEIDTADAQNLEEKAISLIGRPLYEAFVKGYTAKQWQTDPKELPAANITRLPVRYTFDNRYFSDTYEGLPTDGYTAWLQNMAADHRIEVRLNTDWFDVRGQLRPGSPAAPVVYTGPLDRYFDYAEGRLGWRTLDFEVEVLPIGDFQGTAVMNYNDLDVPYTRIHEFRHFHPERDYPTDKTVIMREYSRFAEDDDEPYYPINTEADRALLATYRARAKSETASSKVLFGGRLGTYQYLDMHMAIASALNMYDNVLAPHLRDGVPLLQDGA
Mtb betalactam: beta-lactam sensitization of Mtb H37Rv. M. tuberculosis H37Rv growth with meropenem, percent inhibition. inhibition, % at 25 µM. hit rate 0.27% among 330,000; call rule not given here;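 further: growth measured after seven days incubation then overnight dye step; 0% = bacteria only wells and 100% = bacteria with antibiotic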
GDH-TPI counter: GDH-TPI coupled enzyme inhibition counter-screen | GDH-TPI coupled enzyme counterscreen, NADH absorbance | inhibition, % at 4.8 µM | hit rate 1.2% among 360,000 | AID 588335; in the data active means inhibition above about 30%;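 further: 0% = DMSO wells and 100% = wells lacking the enzyme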
FBA Mtb inh: inhibits M. tuberculosis FBA enzyme | P9WQA3 | hit rate 2.3% among 360,000 | purified M. tuberculosis FBA, fluorescence read-out | inhibition, % at 1 µM; in the data active means inhibition above about 27%;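 further: 0% = vehicle and 100% = reference inhibitor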
Numbers without * were called inactive; i = inactive; ? = inconclusive; . = not tested or not shown; + = active, no number.

SMILES | Rv3671c protease | RecA splice inh | Mtb UGM inh | Mtb betalactam | GDH-TPI counter | FBA Mtb inh
CC(C)Nc1ccc(Nc2ccnc3cc4ccccc4cc23)cc1 | 13 | 3 | 1 | 94 | -1 | -2
CNC(=O)CSc1n[nH]c(-c2cc(Cl)ccc2OC)n1 | 5 | 0 | 1 | 7 | 6 | 2
Fc1ccc(NC(=S)N2CCCC(c3ccccc3)=N2)cc1 | 7 | . | 1 | 59 | 7 | 0
CC(C)(C)OC(=O)N[C@@H](Cc1ccccc1)c1nnc(S(=O)(=O)Cc2ccccc2)o1 | 0 | . | 3 | 63 | . | .
O=C(O)c1ccccc1C1=Nc2ccc(O)cc2Oc2cc(O)ccc21 | 20 | -1 | 14* | -4 | 10 | -3
NC(=O)COc1c(-c2ccco2)oc2ccccc2c1=O | 2 | -1 | 0 | -1 | 26 | 21
CNC(=O)N(O)C1N(/N=C/c2ccccc2O)C(=S)SC1(C)C (centres undefined) | 6 | -9 | 2 | -2 | 36* | 0
Nc1nc2ccccc2n1/N=C/c1ccc2c(c1)OCO2 | 2 | 2 | 2 | 68 | 49* | 1
N#CCc1ccc(-c2cccc3nccn23)cc1 | . | . | . | . | 8 | +
COc1ccc(/C=C/C(=O)Nc2ccccc2C(F)(F)F)cc1OC | -4 | 0 | 1 | -5 | 31* | 10
Cc1cc(C)cc(NC(=O)COc2ccc3c(C)c(Cc4ccccc4)c(=O)oc3c2)c1 | -12 | 2 | 3 | 8 | . | .
COc1ccc(/C=C(/C#N)C(=O)Nc2ccccc2C)cc1C(=O)O | 1 | 2 | 0 | -4 | 25 | -5
COc1ccc(C2c3ccc(O)cc3Oc3ncn4nc(-c5ccccn5)nc4c32)cc1 (centres undefined) | -8 | 1 | -2 | -6 | 36* | 4
N#Cc1c(C(F)(F)F)cc(=O)n2c1[nH]c1ccccc12 | . | i | 1 | -1 | 3 | +
CN1CCN(S(=O)(=O)c2ccc(NC(=O)c3csc4ccccc34)cc2)CC1 | -12 | -1 | -3 | -5 | 11 | -1
CC(C)=C(c1ccc(Cl)cc1)c1c(N)ncnc1N | . | . | . | . | 16 | 6
Cc1cccn2c(=O)c3cc(C(=O)NC4CCCC4)c(=N)n(CCCN4CCOCC4)c3nc12 | 1 | i | 4 | -2 | -1 | 141*
Cn1nc(-c2ccccc2)c2nc3ccccc3nc21 | 4 | -3 | 28* | 26 | -8 | -2
Cc1ccc(C2CC(c3cccs3)=NN2C(=O)CSC2=NCCS2)cc1 (centres undefined) | -2 | 57* | -3 | 74 | 14 | 16
COc1ccccc1NC(=S)N/N=C/c1ccc(O)cc1 | -9 | 3 | -2 | 1 | 33* | 3
COc1ccc2cc(C(=O)C3CCCN(C(=O)c4cccnc4)C3)ccc2c1 (centres undefined) | 2 | 2 | -1 | 5 | 18 | 163*
CN(C)c1ccc(/C=N/Nc2cccc(C(=O)O)c2)cc1 | -2 | -5 | 1 | 5 | 37* | 1
Cc1ccc(-n2[nH]c(C)c(/C=N/NC(=O)c3ccc([N+](=O)[O-])cc3)c2=O)c(C)c1 | 15 | 32* | 2 | 100 | 6 | 0
O=Cc1cn(-c2ccccc2)nc1-c1ccc(F)cc1 | 0 | 3 | 1 | -10 | 6 | 0
Nc1ccc(S(=O)(=O)NCC(=O)OC2CCOC2=O)cc1[N+](=O)[O-] (centres undefined) | 6 | . | 2 | 5 | -2 | 24
SMILES | Rv3671c protease | RecA splice inh | Mtb UGM inh | Mtb betalactam | GDH-TPI counter | FBA Mtb inh
CC(=O)COc1ccc2c(C)c(C)c(=O)oc2c1 | 3 | 1 | 2 | 32 | 12 | 131*
Cc1ccc(-c2c(C(=O)N/N=C/c3sccc3C)nnn2-c2nonc2N)cc1 | -3 | 0 | 0 | 5 | 24 | -5
COc1ccc(N2CCN(C(=O)CN(c3ccc(Br)cc3)S(C)(=O)=O)CC2)cc1 | -7 | 0 | 2 | -2 | 6 | 3
C/C(=N\Nc1ccc(Cl)c(C(=O)O)c1)c1ccccn1 | 1 | -3 | 1 | 2 | 37* | 1
CC(C)(C)CC(=O)Nc1cccc(-c2cn3cccnc3n2)c1 | -4 | 0 | -2 | -7 | 7 | +
COc1ccc(NC(=O)C2CCCN2C(=O)Nc2cccc(F)c2)cc1 (centres undefined) | 0 | 1 | 1 | -12 | -1 | 1
COc1ccc(NS(=O)(=O)c2ccc(NC(=O)c3ccc(N(C)S(C)(=O)=O)cc3)cc2)c(OC)c1 | 6 | -2 | -2 | -1 | 1 | 1
CC(=O)c1cn(CC(=O)Nc2ccccc2F)c2ccccc12 | -3 | . | 0 | -12 | -1 | 1
CCOc1cccc2sc(Nc3nc4ccc(NC(C)=O)cc4s3)nc12 | 1 | 2 | 0 | -1 | 39* | 119*
O=C(NCc1cccc(F)c1)c1cccc2c1C(=O)c1ccc(N3CCC(Cc4ccccc4)CC3)cc1S2(=O)=O | -25 | . | 22* | -3 | 5 | -1
CC(=O)CSc1nc2cc3c(cc2cc1C#N)OCCO3 | 8 | -4 | -1 | 5 | 33* | 3
CN(C)S(=O)(=O)c1ccc(C(=O)NCc2nnc(SCC(=O)c3ccccc3)o2)cc1 | 4 | 1 | -1 | -18 | 4 | 4
O=C(CN1C(=O)S/C(=C\c2cccs2)C1=O)Nc1ccc(C(=O)O)c(O)c1 | -7 | 3 | 1 | 0 | 49* | -8
CCOC(=O)COc1ccc(C2CC(C)=NN2c2ccccc2)cc1 (centres undefined) | -2 | 4 | 3 | 99 | 1 | 12
Cc1c(Cl)c(=O)oc2cc(OCC(=O)N3CCCC(C)C3)ccc12 (centres undefined) | 10 | . | -3 | -8 | 17 | +
O=C(CSc1nc(C2CC2)n(-c2ccccc2)n1)NCc1ccco1 | -3 | . | -3 | -3 | -9 | 4
COc1ccc(/C=C/C(=O)Nc2cccc(C(C)=O)c2)cc1 | -4 | 2 | -1 | 2 | 33* | 0
COc1ccc(CNC(=O)c2cnc3cc(C)ccn3c2=O)cc1 | -7 | -3 | 3 | -1 | 7 | 5
Cc1ccsc1/C=N/NC(=O)c1nnn(-c2nonc2N)c1-c1ccccc1 | 3 | -3 | -2 | 6 | 38* | -1
CCCN1CCN(C(=O)C2CCN(c3nnc(C)c4c(C)n(-c5ccc(C)cc5)nc34)CC2)CC1 | -16 | 3 | 3 | -4 | 13 | 4
OC(CSc1ccccc1)CN1CCN(c2cccc(Cl)c2)CC1 (centres undefined) | . | . | . | . | 7 | -1
Cc1cccc2c(N=NC(=O)C(C)n3cnc4ccccc4c3=O)c(O)[nH]c12 (centres undefined) | -1 | 1 | -2 | -7 | 35* | -3
Cc1ccc(-c2nnn(CC(=O)N(c3ccccc3F)C(C(=O)NCC3CCCO3)c3c[nH]c4ccccc34)n2)cc1 (centres undefined) | -7 | 9 | 1 | -10 | -1 | -2
COc1ccccc1CNC(=O)C(NC(=O)c1ccc(C)cc1)C(C)C (centres undefined) | -10 | . | 1 | -1 | 1 | 4
